Calls of active or inactive are those of the source. Unless noted, the rule behind the calls is not given here.
What was measured:
[1] = anti-His antibody binders, primary screen, artefact control for SMM control protein annotation, biochemical, small-molecule microarray, 635 nm fluorescence (AID 1128); conditions: anti-His Alexa647 antibody binding, higher = more signal;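 note: score merges feature fluorescence with signal-to-noise for each printed compound spot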
[2] = test system: Human papillomavirus type 1a E7 protein (residues 1-88); experiment: HPV1a E7 small-molecule binders, primary screen, biochemical, small-molecule microarray, residues 1-88, 635 nm (AID 1129); conditions: small-molecule microarray binding, fluorescence 635 nm; higher = more signal
[3] = target: Focal adhesion kinase 1 (Homo sapiens) (UniProt Q05397); experiment: small-molecule microarray binders of FAK, primary screen, biochemical, 635/667 nm fluorescence, BSA, DTT (AID 1130); conditions: PTK2 binding, 635 nm fluorescence, higher = more signal;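 note: composite of spot emission at 667 nm and signal to noise over triplicate slides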
[4] = test system: Fibrinogen (Alexa647-labelled); experiment: fibrinogen binders on compound microarrays, profiling panel, artefact control for SMM control-protein annotation, biochemical, small-molecule microarray, 635/667 nm fluorescence (AID 1131); conditions: fibrinogen-A647 binding fluorescence, higher = more signal;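 note: z-score merges 667 nm fluorescence with per-spot signal-to-noise over triplicate slides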
[5] = target: Follistatin (Homo sapiens) (UniProt P19883); experiment: follistatin binders on small-molecule microarrays, primary screen, biochemical, small-molecule microarray, 635/667 nm fluorescence (AID 1132); conditions: FST binding, 635 nm fluorescence, higher = more signal
[6] = target: Fibroblast growth factor 2 (Homo sapiens) (UniProt P09038); experiment: FGF2 binders on small-molecule microarrays, primary screen, biochemical, small-molecule microarray, 635/667 nm fluorescence (AID 1133); conditions: small-molecule microarray binding, FGF2, fluorescence 635/667; higher = more signal
[7] = mitochondrial membrane potential change in A549 cells, profiling panel, cell-based, JC-1 fluorescence, basal, 24 h, 100 nL (AID 1138); conditions: higher = more signal;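 note: A549 lung adenocarcinoma cells under basal conditions with no added stimulus; test concentration not given here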
Lefty1 = Lefty1 binders on small-molecule microarrays, primary screen, biochemical, small-molecule microarray, 635/667 nm fluorescence (AID 1139); conditions: small-molecule microarray binding, fluorescence 635/667; higher = more signal
[8] = test system: wheat germ agglutinin (Triticum aestivum), Alexa647-labelled; experiment: wheat germ agglutinin binders on compound microarrays, profiling panel, artefact control for SMM control-protein annotation, biochemical, small-molecule microarray, 635/667 nm fluorescence (AID 1140); conditions: WGA-A647 binding, 635 nm fluorescence, higher = more signal;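 note: score merges 667 nm feature emission with signal to noise over triplicate slides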
[9] = target: Luciferin 4-monooxygenase (Photinus pyralis) (UniProt P08659); experiment: firefly luciferase enzyme inhibitors, primary screen, biochemical, luminescence, purified enzyme, 2006 set (AID 1141); conditions: SteadyGlo luminescence, 30 min, higher = more signal, called active from +8 up or from −8 down;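 note: cell-free assay with purified firefly luciferase at 100 ng per well in PBS; test concentration not given here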
[10] = test system: Wnt5a (protein binding on small-molecule microarray); experiment: Wnt5a binders on small-molecule microarray, primary screen, biophysical, 635/667 nm fluorescence (AID 1142); conditions: 635 nm fluorescence, higher = more signal;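 note: fluorescence read at 667 nm with signal to noise per printed feature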
[11] = cell viability in Huh7 cells, primary screen, cytotoxicity control for HCV replication inhibitor project, CellTiter-Glo luminescence, basal, 48 h (AID 1143); conditions: Huh7 HCV replicon, higher = more signal, called active from +8 up or from −8 down;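 note: Huh7 hepatoma cells carrying a hepatitis C replication reporter with no stimulus; test concentration not given here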
[12] = P. aeruginosa biofilm formation inhibitors, primary screen, PAO1 strain, BacTiter-Glo luminescence, LB-PBS (AID 1144); conditions: 12 h, higher = more signal
[13] = CREB reporter modulators without forskolin, primary screen, cell-based, PC12, CRE-LacZ reporter, unstimulated (AID 1145); conditions: no forskolin, luminescence, 4.5 h, higher = more signal, called active from +8 up or from −8 down
[14] = CREB reporter modulators under forskolin, primary screen, cell-based, PC12, CRE-LacZ reporter, forskolin-stimulated (AID 1146); conditions: luminescence, 4.5 h, higher = more signal, called active from +8 up or from −8 down;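 note: PC12 cells with 6xCRE LacZ reporter stimulated by forskolin 10 µM; beta-galactosidase reporter signal reflecting CREB driven transcription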
[15] = target: Streptavidin (Streptomyces avidinii) (UniProt P22629); experiment: streptavidin binders on small-molecule microarray, primary screen, artefact control for SMM compound annotation, biophysical, 635/667 nm fluorescence (AID 1147); conditions: streptavidin binding, higher = more signal;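 note: signal reflects streptavidin binding to arrayed compounds as a control protein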
[16] = small-molecule binders of probe aInhba, primary screen, biochemical, small-molecule microarray, 635/667 nm fluorescence (AID 1148); conditions: higher = more signal;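 note: score merges 667nm spot fluorescence with signal-to-noise for antibody binding to printed compounds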
Torsin-1A (Homo sapiens) [17] = target: Torsin-1A (Homo sapiens) (UniProt O14656); experiment: torsin A binders from cell lysate, primary screen, small-molecule microarray, wild-type, 635/667 nm (AID 1149); conditions: COS7 hTOR1A-WT lysate, 635 nm fluorescence, higher = more signal
Torsin-1A (Homo sapiens) [18] = target: Torsin-1A (Homo sapiens) (UniProt O14656); experiment: small-molecule binders of mutant TOR1A in lysate, primary screen, cell lysate, small-molecule microarray, COS7 lysate, 635/667 nm fluorescence (AID 1150); conditions: COS7 hTOR1A mutant lysate, 635 nm fluorescence, higher = more signal;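 note: score pools 667 nm emission and signal to noise measuring lysate protein binding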
[19] = test system: Sonic hedgehog protein (Shh); experiment: small-molecule binders of Shh protein, primary screen, biochemical, small-molecule microarray, 635/667 nm fluorescence (AID 1151); conditions: small-molecule microarray binding, 635 nm fluorescence; higher = more signal;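 note: Shh protein binding to compounds spotted on small-molecule microarray slides; score combines spot fluorescence intensity with signal-to-noise across triplicate slides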

Streptavidin (Streptomyces avidinii), sequence (P22629 whole entry, looked up): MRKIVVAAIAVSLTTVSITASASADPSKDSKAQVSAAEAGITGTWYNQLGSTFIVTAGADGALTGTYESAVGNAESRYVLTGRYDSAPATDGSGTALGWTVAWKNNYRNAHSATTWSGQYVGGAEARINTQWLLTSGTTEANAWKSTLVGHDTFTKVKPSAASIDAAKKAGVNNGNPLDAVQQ
Focal adhesion kinase 1 (Homo sapiens), sequence (Q05397 whole entry, looked up): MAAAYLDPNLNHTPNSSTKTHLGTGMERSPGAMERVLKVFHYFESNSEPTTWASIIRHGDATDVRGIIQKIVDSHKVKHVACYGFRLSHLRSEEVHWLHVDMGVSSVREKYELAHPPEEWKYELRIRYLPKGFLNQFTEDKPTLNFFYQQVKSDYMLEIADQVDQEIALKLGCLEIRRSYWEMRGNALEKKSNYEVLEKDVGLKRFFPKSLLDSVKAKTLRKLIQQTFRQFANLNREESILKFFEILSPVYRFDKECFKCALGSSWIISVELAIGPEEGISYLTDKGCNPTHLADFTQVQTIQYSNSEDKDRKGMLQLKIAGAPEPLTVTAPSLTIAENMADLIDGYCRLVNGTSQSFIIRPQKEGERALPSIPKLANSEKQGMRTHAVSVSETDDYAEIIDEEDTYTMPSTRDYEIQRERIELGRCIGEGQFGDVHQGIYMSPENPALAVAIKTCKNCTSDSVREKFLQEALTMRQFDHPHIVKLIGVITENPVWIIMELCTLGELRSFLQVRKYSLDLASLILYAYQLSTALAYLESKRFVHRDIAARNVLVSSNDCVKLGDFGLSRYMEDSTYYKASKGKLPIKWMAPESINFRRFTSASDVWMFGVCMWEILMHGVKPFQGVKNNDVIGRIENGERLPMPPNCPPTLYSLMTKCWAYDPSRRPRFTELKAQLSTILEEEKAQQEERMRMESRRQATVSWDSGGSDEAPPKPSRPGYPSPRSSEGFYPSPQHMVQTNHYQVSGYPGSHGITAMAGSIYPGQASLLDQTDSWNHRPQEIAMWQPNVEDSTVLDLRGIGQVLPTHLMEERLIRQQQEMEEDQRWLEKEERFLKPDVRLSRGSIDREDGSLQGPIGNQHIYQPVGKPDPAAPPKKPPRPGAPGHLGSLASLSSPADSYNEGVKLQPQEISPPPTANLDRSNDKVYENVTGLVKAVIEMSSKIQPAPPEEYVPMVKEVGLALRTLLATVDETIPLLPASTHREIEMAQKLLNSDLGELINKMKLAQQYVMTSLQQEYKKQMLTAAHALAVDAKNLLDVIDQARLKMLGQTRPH
Fibroblast growth factor 2 (Homo sapiens), sequence (P09038 whole entry, looked up): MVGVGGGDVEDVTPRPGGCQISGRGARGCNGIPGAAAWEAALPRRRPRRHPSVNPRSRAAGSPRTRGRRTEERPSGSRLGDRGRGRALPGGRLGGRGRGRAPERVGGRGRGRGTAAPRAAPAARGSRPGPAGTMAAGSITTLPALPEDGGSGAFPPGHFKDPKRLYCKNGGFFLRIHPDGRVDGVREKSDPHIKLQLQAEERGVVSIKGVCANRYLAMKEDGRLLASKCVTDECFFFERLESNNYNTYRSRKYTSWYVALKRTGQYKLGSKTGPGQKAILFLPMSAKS
Luciferin 4-monooxygenase (Photinus pyralis), sequence (P08659 whole entry, looked up): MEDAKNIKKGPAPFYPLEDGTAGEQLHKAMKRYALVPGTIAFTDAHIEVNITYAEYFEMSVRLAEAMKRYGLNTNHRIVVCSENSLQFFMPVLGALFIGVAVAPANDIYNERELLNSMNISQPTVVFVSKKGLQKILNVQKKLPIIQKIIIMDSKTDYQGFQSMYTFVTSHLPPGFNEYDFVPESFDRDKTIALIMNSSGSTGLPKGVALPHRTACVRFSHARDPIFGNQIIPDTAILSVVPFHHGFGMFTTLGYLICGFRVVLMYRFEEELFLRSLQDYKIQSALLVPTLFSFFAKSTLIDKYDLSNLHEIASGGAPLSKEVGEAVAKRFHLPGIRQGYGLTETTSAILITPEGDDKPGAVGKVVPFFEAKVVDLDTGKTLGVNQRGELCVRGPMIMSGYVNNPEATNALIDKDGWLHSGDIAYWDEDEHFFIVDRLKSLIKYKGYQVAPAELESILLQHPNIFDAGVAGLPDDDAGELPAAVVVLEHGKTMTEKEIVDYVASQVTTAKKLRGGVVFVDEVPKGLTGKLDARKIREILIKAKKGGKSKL
Torsin-1A (Homo sapiens), sequence (O14656 whole entry, looked up): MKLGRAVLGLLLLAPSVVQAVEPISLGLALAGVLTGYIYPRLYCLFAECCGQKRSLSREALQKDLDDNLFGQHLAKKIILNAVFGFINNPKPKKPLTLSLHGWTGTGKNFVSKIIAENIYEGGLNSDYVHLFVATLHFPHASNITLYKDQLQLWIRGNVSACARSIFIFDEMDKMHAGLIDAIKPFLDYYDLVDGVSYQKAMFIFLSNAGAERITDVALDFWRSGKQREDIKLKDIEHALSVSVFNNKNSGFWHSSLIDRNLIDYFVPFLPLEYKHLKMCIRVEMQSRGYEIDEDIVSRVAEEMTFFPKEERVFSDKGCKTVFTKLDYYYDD
Follistatin (Homo sapiens), sequence (P19883 whole entry, looked up): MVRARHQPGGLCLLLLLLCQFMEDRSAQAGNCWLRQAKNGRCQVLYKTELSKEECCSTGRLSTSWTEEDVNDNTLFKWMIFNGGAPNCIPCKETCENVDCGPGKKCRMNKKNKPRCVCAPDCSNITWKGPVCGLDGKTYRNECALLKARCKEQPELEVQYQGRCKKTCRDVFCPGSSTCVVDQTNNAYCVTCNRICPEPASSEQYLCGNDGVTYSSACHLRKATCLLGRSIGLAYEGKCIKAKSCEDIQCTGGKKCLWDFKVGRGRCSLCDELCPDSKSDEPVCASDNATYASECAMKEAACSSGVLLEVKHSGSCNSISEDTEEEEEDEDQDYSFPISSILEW

Compound | composite z-score [1] | composite z-score [2] | composite z-score [3] | composite z-score [4] | composite z-score [5] | composite z-score [6] | z-score [7] | composite z-score (Lefty1) | composite z-score [8] | z-score [9] | composite z-score [10] | z-score [11] | z-score [12] | z-score [13] | z-score [14] | composite z-score [15] | composite z-score [16] | composite z-score (Torsin-1A (Homo sapiens) [17]) | composite z-score (Torsin-1A (Homo sapiens) [18]) | composite z-score [19]
CCOC(=O)C1=CC[C@@H](c2ccccc2)N(S(=O)(=O)c2ccc(C)cc2)[C@H]1c1cccc(OC)c1 | 0.741 | 1.15 | -0.0106 | 0.669 | 0.76 | 0.356 | 1.96 | -0.245 | 0.773 | 1.56 (inactive) | -0.134 | -2.97 (inactive) | 0.966 (inactive) | -0.424 (inactive) | 0.576 (inactive) | 0.717 | 0.135 | 0.4 | 0.314 | -0.176
CC(C)=CCCC(C)=CC(O)C1C=CC2C(=O)N(c3ccccc3)C(=O)C2N1Nc1ccccc1F (stereo not given) | 1.55 | 1.03 | 0.789 | 0.988 | 0.462 | -0.617 | -0.4 | 0.278 | 0.327 | 2 (inactive) | 0.151 | -2.83 (inactive) | -1.45 (inactive) | -0.0228 (inactive) | 0.358 (inactive) | 1.17 | 0.0047 | -0.216 | -0.0306 | 0.396
C=CCC(OC(C)=O)[C@@H]1[C@@H](N(Cc2ccc(-c3ccccc3)cc2)C(=O)Cc2ccc(F)cc2)c2cc(OCCCO)ccc2N1C(=O)Cc1ccc2ccccc2c1 (stereo not given in full) | -0.631 | -0.0842 | 0.318 | -0.198 | 0.305 | -0.0712 | 1.85 | -0.0639 | 0.139 | -1.2 (inactive) | 0.261 | 0.189 (inactive) | -0.59 (inactive) | 0.367 (inactive) | 0.997 (inactive) | 0.612 | 0.038 | -0.194 | -0.0043 | -0.0096

From PubChem BioAssay
